Tgondii IFNg = T. gondii growth inhibition under IFN-gamma; Toxoplasma gondii growth in IFN-gamma-treated host cells; stronger effect = lower value; activity change, negative = inhibition, % (concentration not given with the values); 69,000 tested, 3.8% active; AID 1259416; in the data active = activity change below about -70%, passing the limit was not always enough;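 also: host cells are HeLa cells infected with Toxoplasma gondii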
* marks the source's active call; other numbers are inactive results; i = inactive. Shown is part of a subset that was picked to be rich in hits.

SMILES | Tgondii IFNg
COc1ccc(-c2nc3c(s2)CN(S(=O)(=O)c2cccc(F)c2)CC3)cc1 | -4
COc1ccc(-c2nc(C)c(CCNC(=O)c3cccc(Cl)c3)s2)cc1 | i
Cc1nc(-c2cccs2)sc1-c1ccnn1C(=O)NC(C)C | 98
COc1ccc(-c2nnc(-c3nc(N4CCCC4)c4ccccc4n3)o2)cc1 | 173
Cc1ccc(S(=O)(=O)Nc2ccc3c(c2)C(=O)N([C@@H](C)CO)C[C@@H](C)[C@H](CN(C)S(=O)(=O)c2cccs2)OCCCC[C@H](C)O3)cc1 | -59
CC(C)n1cnnc1CN(C)C(=O)CC1C=CCC1 (stereo unspecified) | -15
O=C(Cc1ccccc1)N1CCC2(CC1)Nc1ccc(Cl)cc1-n1cccc12 | 61
COc1cccc(CC(=O)N2CCc3ncnc(NC4CC4)c3CC2)c1 | -3
O=C(Nc1cc(F)cc(F)c1)c1c(O)c2cccnc2n(-c2cccc(F)c2)c1=O | -106*
COc1cccc(S(=O)(=O)N2CC[C@@H]3[C@H](CO)Nc4ccc(C5=CCCCC5)cc4[C@@H]32)c1 | -70
CC(Cn1cncn1)NCc1nncn1C1CCCCC1 (stereo unspecified) | 1
Cc1nn(C)cc1NC(=O)CN1CCCCC1c1ccccn1 (stereo unspecified) | -21
O=C(NCc1ccco1)c1c(O)c2cccnc2n(-c2ccc(F)cc2)c1=O | -79*
Cc1ccc(/C=C2\C(=O)C3(C)CCC2C3(C)C)cc1 (stereo unspecified) | 9
Cc1cnc(C(=O)N2CCCC2C(=O)c2cnn(-c3ccccc3)c2N)cn1 (stereo unspecified) | 17
Cc1cc(NC(=O)NCC(c2cccnc2)c2cn(C)c3ccccc23)ccc1Br (stereo unspecified) | i
Cc1ccc(C2(O)CCN(C(=O)NCCc3ccc(F)cc3)CC2)nc1 | 1
Oc1ccc(OCc2ccccc2)cc1 | -33
Cc1ccccc1CNC(=O)Cn1ncc2c(N3CCC(C)CC3)ncnc21 | 7
COc1ccc(OC)c(CNC(=O)Cn2ncc3c(N4CCC(C)CC4)ncnc32)c1 | 261
CC1=C(C(=O)Nc2ccc(Cl)c(Cl)c2)C2(CCN(Cc3ccccc3)CC2)OC1=O | -93*
CCOCC1CN(Cc2nccs2)Cc2cn(C)nc21 (stereo unspecified) | 0
Cc1ccc(S(=O)(=O)N[C@@H]2C=C[C@@H](CC(=O)NCc3ccc(Cl)c(Cl)c3)O[C@H]2CO)cc1 | -53
Cc1ccc(C(=O)N2CCN3C[C@H](OCc4ccccn4)C[C@@H]3C2)cn1 | 12
Cc1nn(-c2ccc(F)cc2F)c(=O)c2nc(-c3ccccc3)sc12 | 0
SMILES | Tgondii IFNg
CC(C)c1ccc(NC2CCCN(c3nc(C(N)=O)cs3)C2)cc1 (stereo unspecified) | 15
O=C(c1nc(-c2ccc(Cl)cc2)n2c1CCCCC2)N1CCC2(CC1)OCCO2 | 118
CO[C@@H]1CN(C)C(=O)c2ccc(NC(=O)Nc3c(C)noc3C)cc2OC[C@H](C)N(CCC(F)(F)F)C[C@H]1C | 149
Cc1cccc(-c2nc(CSc3nc4c(=O)[nH]cnc4n3CC3CCCO3)c(C)o2)c1 (stereo unspecified) | 11
CC(C)Cc1nc(CN(C)Cc2ncc[nH]2)no1 | 9
Cc1ccc2c(c1)cc(C(=O)NCCc1nc3cc(C)c(C)cc3[nH]1)n2C | 7
OC1(C(F)(F)F)CC(c2ccncc2)=NN1 (stereo unspecified) | -15
CC1CCN(c2ncnc3c2cnn3CC(=O)NCc2ccccc2Cl)CC1 | -95*
O=C(Nc1ccc(-c2nc(-c3ccccc3)co2)cc1)Nc1cccc(C(F)(F)F)c1 | -51
O=C(NC(=O)N1CCCCC1)c1cc(Br)cc(Br)c1 | 131
C[C@@H]1CCCCO[C@H](CN(C)S(=O)(=O)c2ccc(Cl)cc2)[C@H](C)CN([C@@H](C)CO)C(=O)c2cc(NC(=O)Nc3ccc(C(F)(F)F)cc3)ccc2O1 | -56
FC(F)(F)c1ccc(-c2cc(NC3CCNCC3)nc3[nH]ccc23)nc1 | -3
C1=CCC(CNCCN2CCOCC2)CC1 (stereo unspecified) | 17
CN(Cc1ccccn1)C(=O)C1=NOC2(CCN(S(=O)(=O)c3cccc(F)c3)C2)C1 (stereo unspecified) | -81*
CC(C)c1ccc(CNC(=O)CSc2cccc3cccnc23)cc1 | 11
C[C@@H]1CN([C@H](C)CO)C(=O)c2cc(NS(=O)(=O)c3ccc(Cl)cc3)ccc2O[C@@H](C)CCCCO[C@@H]1CN(C)C(=O)CCCN(C)C | -16
COc1ccc(N2C(=O)CN(C(=O)c3ccccc3SC)CC2(C)C)cc1 | 12
Cc1ccc(CNC(=O)Cn2ncc3c(N4CCN(c5ccccc5)CC4)ncnc32)cc1 | -15
COc1ccc(-c2nc(C)c(CCNC(=O)C(=O)Nc3cccc(C)c3)s2)cc1OC | 67
COc1ccc(S(=O)(=O)Nc2ccc3c(c2)C(=O)N([C@@H](C)CO)C[C@@H](C)[C@@H](CN(C)S(=O)(=O)c2ccc(Cl)cc2)OCCCC[C@@H](C)O3)cc1 | -137*
CNC(=O)CC1CC2(CCN(S(=O)(=O)c3cccs3)CC2)c2ccccc21 (stereo unspecified) | -7
CC(=O)N[C@@H](CSSC[C@H](NC(C)=O)C(=O)O)C(=O)O | 22
COc1ccc(C(=O)N2CCC3(CC2)Nc2ccccc2-n2cccc23)cc1 | -11
CC1CCN(c2ncnc3c2cnn3CC(=O)Nc2ccccc2C(F)(F)F)CC1 | -81*
COc1ccccc1/C=C/c1nn2c(COc3ccc(F)cc3)nnc2s1 | -91*
SMILES | Tgondii IFNg
Cc1cc2nnc(-c3ccc(C(F)(F)F)cc3)n2[nH]1 | 64
Cc1cccc(S(=O)(=O)N[C@H]2CC[C@H](CCNC(=O)Nc3cc(F)ccc3F)O[C@@H]2CO)c1 | -47
CN(C)Cc1cnc2n1CCN(C(=O)Cc1ccsc1)CC2 | -3
COc1ccc2c3c(n(C)c2c1)[C@H](CO)N(C(=O)c1cccc(F)c1)CC31CN(C(=O)c2cccc(F)c2)C1 | -17
Cc1nc(-c2ccc(Cl)cc2)sc1-c1csc(-c2ccc(Cl)cc2)n1 | -15
CN1CCN(C(=O)NCc2nc(-c3cccc(F)c3)c(-c3ccccn3)[nH]2)CC1 | 1
CCN(CC)CCN(Cc1ccc(-c2ccc(C(F)(F)F)cc2)cc1)C(=O)Cn1c(SCc2ccc(F)cc2)nc(=O)c2c1CCC2 | -76*
Cc1cc(C)c(S(=O)(=O)N2CCC3(CC2)Nc2ccccc2-n2cccc23)c(C)c1 | 40
Cc1nc(N)ccc1-c1cccc(O)c1 | 9
OC[C@H]1[C@@H](c2ccccc2)C2(CN(Cc3cccnc3)C2)N1Cc1ccncc1 | -7
CS(=O)(=O)c1ccc(C(=O)Nc2ccccc2)cc1 | 49
Cc1cc(C)c2c(n1)sc1c(=O)oc(C)nc12 | 14
COc1cc(C(=O)N2CCC3(CC2)NC(=O)c2ccc(Cl)cc2N3)cc(OC)c1OC | 132
COc1cccc(-c2nc3c(s2)CN(S(=O)(=O)c2ccc(F)cc2)CC3)c1 | -79*
C=C(C)CN1CCN(C(=O)c2cc(C(C)C)nn2C)CC1 | 9
Fc1ccc(-c2cncc(CN3CCN(c4cccc5c4OCCO5)CC3)c2)cc1 | -16
O=C(NCCc1csc(-c2cccc(F)c2)n1)c1ccc(F)cc1 | -62
O=S1(=O)Cc2ccc(NS(=O)(=O)c3ccc(Br)s3)cc2C1 | -1
CN1C(=O)c2cc(NC(=O)c3ccc(C(F)(F)F)cc3)ccc2OC[C@@H]2O[C@@H](CC(=O)NCc3ccc4c(c3)OCO4)CC[C@@H]21 | -82*
CC(=O)N1CC(=O)NCC12CCN(C(=O)Nc1ccccc1)C2 (stereo unspecified) | -34
COCC1(C(=O)NC(C)c2ccc3c(c2)OCCCO3)CCC1 (stereo unspecified) | 42
CC(C)C[C@@H](C=O)NC(=O)[C@H](CC(C)C)NC(=O)[C@H](CC(C)C)NC(=O)OCc1ccccc1 | -81*
COc1cccc(CNC(=O)c2c(O)c3cccnc3n(-c3ccc(F)cc3)c2=O)c1 | 163
